Screening results (PubChem)
HP1b chromo inh – blocks HP1-beta chromodomain binding to methylated histone tails. P83916. AlphaScreen HP1-beta / biotin-H3K9me3 peptide binding. Potency, µM (series often up to 114 µM), for the others: top-dose activity change, negative = inhibition, actives largely listed as inhibitors. actives 0.56% (n = 390,000). AID 540317; further: nearly all actives have a fitted effect of over 70% in size
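Compound inhibition of the preformed complex between 50 nM HP1-beta and 50 nM biotinylated H3K9me3 peptide was read by AlphaScreen. Buffer was PBS pH 7.4 with 0.01% Tween-20. Incubations ran 30 min at room temperature, with 10 ug/mL donor/acceptor beads.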
G9a block – G9a (human) methyltransferase inhibition; Q96KQ7; actives 8.8% (n = 350,000); AID 504332; Potency, µM (series often up to 102 µM), for the others: at the top dose activity, negative = inhibition, hits mostly inhibitors; G9a H3K9 monomethylation, AlphaScreen, 2 h; further: on the % scale 0 is the no-effect control and ±100 the full control effect; nearly all actives have a fitted effect of over 75% in size
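Compounds were preincubated with 20 nM G9a for 15 min, after which biotinylated H3K9 peptide (500 nM) and SAM (20 uM) started a 2 h room-temperature reaction. Monomethylated product was quantified by antibody-based AlphaScreen chemiluminescence.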
GLS inhibitor – glutaminase GLS (human) inhibition. O94925. GLS enzymatic activity, qHTS titration. Potency, µM (titrated, usually from 45.5 µM), without a hit: at the highest dose activity change, negative = inhibition, most hits filed as inhibitors. actives 0.21% (n = 410,000). AID 624170; further: on the % scale 0 is the no-effect control and ±100 the full control effect
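Enzyme dispensed in phosphate buffer (45 mM, pH 8.2, 0.02% Tween-20), compounds pinned in, then 1 mM L-glutamine solution and the glutamate oxidase–HRP–Amplex Red mix added; fluorescence read immediately and again after 30 min at room temperature.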
JMJD2A Tudor – inhibitors of human JMJD2A Tudor domain | Potency, µM (titrated, usually from 114 µM), for the others: at the highest dose activity change, negative = inhibition, hits mostly inhibitors | actives 4.4% (n = 390,000) | AlphaScreen JMJD2A-Tudor / H3K4me3 peptide binding | O75164; further: on the % scale 0 is the no-effect control and ±100 the full control effect; nearly all actives have a fitted effect of over 50% in size
BAZ2B block – blocks human BAZ2B | AlphaScreen BAZ2B-H3K14Ac peptide displacement | AID 504333 | actives 4.4% (n = 360,000) | Potency, µM (top dose mostly 114 µM), for the others: at the highest dose activity change, negative = inhibition, actives largely listed as inhibitors; further: on the % scale 0 is the no-effect control and ±100 the full control effect; nearly all actives have a fitted effect of over 60% in size
Target sequence (Q9UIF8 whole entry, looked up): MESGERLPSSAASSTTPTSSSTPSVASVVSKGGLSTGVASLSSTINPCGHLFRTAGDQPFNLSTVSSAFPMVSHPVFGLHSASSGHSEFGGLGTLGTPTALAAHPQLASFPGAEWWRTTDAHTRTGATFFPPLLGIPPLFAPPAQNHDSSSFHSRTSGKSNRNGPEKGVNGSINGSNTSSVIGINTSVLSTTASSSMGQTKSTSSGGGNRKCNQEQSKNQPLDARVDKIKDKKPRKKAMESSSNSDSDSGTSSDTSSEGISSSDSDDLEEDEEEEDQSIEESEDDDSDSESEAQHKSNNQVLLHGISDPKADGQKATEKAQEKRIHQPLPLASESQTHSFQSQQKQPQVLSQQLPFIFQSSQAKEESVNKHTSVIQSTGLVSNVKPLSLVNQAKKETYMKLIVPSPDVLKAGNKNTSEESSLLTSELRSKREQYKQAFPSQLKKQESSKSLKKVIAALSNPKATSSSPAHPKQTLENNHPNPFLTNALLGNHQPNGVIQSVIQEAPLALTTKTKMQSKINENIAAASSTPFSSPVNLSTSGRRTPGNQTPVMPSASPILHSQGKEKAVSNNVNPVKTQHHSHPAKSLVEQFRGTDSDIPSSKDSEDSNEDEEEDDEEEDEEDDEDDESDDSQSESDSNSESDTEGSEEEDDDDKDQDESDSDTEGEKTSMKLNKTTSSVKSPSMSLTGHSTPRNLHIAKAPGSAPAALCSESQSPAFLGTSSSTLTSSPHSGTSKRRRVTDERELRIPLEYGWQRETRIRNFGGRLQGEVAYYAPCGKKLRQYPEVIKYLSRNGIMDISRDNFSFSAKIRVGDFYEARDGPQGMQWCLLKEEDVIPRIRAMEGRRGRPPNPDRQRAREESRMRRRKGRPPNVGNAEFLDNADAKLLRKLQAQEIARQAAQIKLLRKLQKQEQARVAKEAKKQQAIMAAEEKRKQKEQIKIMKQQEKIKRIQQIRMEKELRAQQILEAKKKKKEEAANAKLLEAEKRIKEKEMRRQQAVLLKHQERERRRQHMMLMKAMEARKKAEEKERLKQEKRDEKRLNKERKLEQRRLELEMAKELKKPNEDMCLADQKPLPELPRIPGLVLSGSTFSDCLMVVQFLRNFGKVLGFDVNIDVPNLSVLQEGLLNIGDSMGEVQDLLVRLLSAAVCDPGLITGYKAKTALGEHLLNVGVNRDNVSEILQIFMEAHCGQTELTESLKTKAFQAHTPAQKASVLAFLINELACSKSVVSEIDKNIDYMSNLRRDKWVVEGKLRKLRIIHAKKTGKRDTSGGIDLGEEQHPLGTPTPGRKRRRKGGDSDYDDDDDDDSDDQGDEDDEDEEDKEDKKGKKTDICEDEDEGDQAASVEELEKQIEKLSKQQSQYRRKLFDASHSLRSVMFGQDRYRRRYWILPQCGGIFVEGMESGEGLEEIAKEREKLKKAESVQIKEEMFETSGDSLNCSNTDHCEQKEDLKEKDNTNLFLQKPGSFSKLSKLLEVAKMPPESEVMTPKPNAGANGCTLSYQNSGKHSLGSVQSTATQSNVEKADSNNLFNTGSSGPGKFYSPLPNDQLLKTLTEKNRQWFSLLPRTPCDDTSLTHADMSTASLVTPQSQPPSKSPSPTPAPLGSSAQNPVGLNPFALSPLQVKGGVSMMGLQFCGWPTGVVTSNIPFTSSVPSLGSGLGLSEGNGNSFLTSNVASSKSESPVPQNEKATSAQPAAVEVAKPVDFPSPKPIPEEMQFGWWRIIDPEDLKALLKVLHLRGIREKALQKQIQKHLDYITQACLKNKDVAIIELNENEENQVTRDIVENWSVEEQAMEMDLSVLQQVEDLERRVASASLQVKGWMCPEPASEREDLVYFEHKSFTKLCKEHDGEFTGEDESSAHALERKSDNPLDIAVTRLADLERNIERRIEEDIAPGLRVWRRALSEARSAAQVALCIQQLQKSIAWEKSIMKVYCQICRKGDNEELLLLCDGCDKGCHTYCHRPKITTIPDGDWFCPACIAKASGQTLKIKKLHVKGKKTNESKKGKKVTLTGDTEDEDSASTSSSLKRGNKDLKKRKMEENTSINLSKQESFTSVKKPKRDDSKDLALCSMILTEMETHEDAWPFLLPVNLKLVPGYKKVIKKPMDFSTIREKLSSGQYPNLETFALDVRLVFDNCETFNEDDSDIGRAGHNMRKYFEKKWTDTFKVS
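In this displacement format the biotinylated H3(5-23) peptide acetylated at Lys14 serves as ligand at 50 nM, with BAZ2B at 50 nM in PBS pH 7.4 containing 0.01% Tween-20. Donor and acceptor beads are 10 ug/mL final.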
* = called active by the depositor; ? = inconclusive; · = no result shown; ! = repeats disagree; [ ] = remark or other dose. An excerpt weighted towards active compounds, which were near 10% of everything screened. The call rests on the fitted dose curve; in most records, active means well fitted curve in the direction sought with a large enough effect; inconclusive means small, poorly fitted or top-dose-only effect, or another doubt; inactive means no such curve, though single readings can be large; an effect the other way counts as inactive or inconclusive. Potency means the concentration at half of the fitted maximal effect.

SMILES | HP1b chromo inh | G9a block | GLS inhibitor | JMJD2A Tudor | BAZ2B block
CN1CCN(Cc2nc3ccccc3c(=O)n2Cc2nc(-c3cccc([N+](=O)[O-])c3)cs2)CC1 | ? | 25.1µM* | -3.2% | ? | 39.8µM*
S=C(NCCN1CCOCC1)Nc1ccc(Cl)c(Cl)c1 | 19.7% | ? | 14.7% | -18.6% | -21.7%
COc1ccc(NC(=O)c2c[nH]n3c(=O)cc(C4CCN(C(=O)OC(C)(C)C)CC4)nc23)cc1Cl | 17.0% | 44.7µM* | -10.3% | -26.7% | ?
Cc1ccc(S(=O)(=O)N2CCCCC2)cc1NC(=O)c1cc2ccccc2o1 | 30.3% | -5.5%[12.7 µM] | -5.5% | -14.2% | 7.4%
Cc1cccnc1NC(=O)CCNC(=O)c1ccc(Br)cc1 | 15.5% | -9.3% | -5.8% | -7.8% | 0.1%
COC(=O)c1ccc(NC2c3ncccc3C(=O)N2Cc2cccs2)cc1 (stereo unspecified) | 24.1% | ? | 5.1% | -7.7% | -2.9%
COC(=O)c1sccc1NC(=O)Nc1cccc(OC)c1 | 37.9% | · | -4.0% | -16.7% | 2.9%
CN(C)CCC=C1c2ccccc2C(C)(C)c2ccccc21 | · | ? | 1.2% | · | ·
CC(C)(C)C1CCc2c(sc(NC(=O)Cn3nnc(-c4ccccc4F)n3)c2C#N)C1 (stereo unspecified) | 5.1% | 2.4%[59 µM] | 0.8% | -25.0% | -22.3%
Cc1nc(CC(=O)c2ccc(O)cc2O)cs1 | 27.7% | ? | 21.2% | 3.6% | -2.1%
Cc1cc2ccccn2c1C(=O)c1ccc(F)cc1 | 103.6% | 39.8%[59 µM] | 4.5% | 47.3% | 16.9%
COc1ccc(NC(=O)C2CCCN(c3nn4c(=O)cc(C)nc4s3)C2)cc1 (stereo unspecified) | 24.6% | ? | -4.9% | -25.0% | 8.3%
Cc1cc2ccccc2cc1CN1CCCCC1 | 42.5% | 13.5% | -10.6% | 0.0% | -6.1%
COc1ccc(-c2nc(=S)[nH][nH]2)cc1 | 79.4µM* | 1.78µM* | -23.7% | 2.51µM* | 5.9%
Cc1ccc(-n2c(COc3cccc(C)c3)n[nH]c2=S)cc1 | 45.0% | 4.47µM* | -6.3% | -20.9% | -30.2%
CN(C(=O)CSc1cccc[n+]1[O-])c1ccccc1 | 35.7% | · | 5.8% | 2.3% | ·
CCOC(=O)/C(C#N)=N/Nc1c(C)n(C)n(-c2ccccc2)c1=O | 55.9% | 17.8µM* | 0.0% | -17.5% | 79.4µM*
O=C(Nc1c(F)cc(F)cc1Br)c1cc(S(=O)(=O)N2CCN(c3ccccn3)CC2)ccc1F | 27.8% | 50.1µM* | -1.5% | ? | ?
CC(=O)Nc1cccc(-c2nc3ccccc3s2)c1 | 51.8% | · | -1.0% | -14.6% | -12.4%
COc1ccc(C(=O)c2c(C)oc3ccc(O)c(CN4CCOCC4)c23)cc1 | -1.5% | 44.7µM* | -7.2% | -33.1% | -6.3%
COCCCN1C(=O)C(=O)/C(=C(/O)c2ccc3c(c2)OCCO3)C1c1ccc(C(=O)OC)cc1 (stereo unspecified) | -1.0% | -12.1%[59 µM] | 5.0% | ? | -32.1%
COc1ccc(CCNC(=O)CSC(=O)c2ccccc2)cc1OC | -22.0% | 17.8µM* | 6.8% | -13.0% | -15.2%
Cc1c(C)n(CC(O)CN2CCCCC2)c2ccccc12 (stereo unspecified) | ? | ? | 33.2% | 1.58µM* | 44.7µM*
O=C(C1CCCN(Cc2ccccc2F)C1)N1CCCCC1 (stereo unspecified) | 44.7µM* | 10µM* | -9.0% | 3.98µM* | 20µM*
Brc1cccc(OCCCCN2CCCCC2)c1 | ? | 7.08µM* | 6.1% | 50.1µM* | ?
SMILES | HP1b chromo inh | G9a block | GLS inhibitor | JMJD2A Tudor | BAZ2B block
CCCCNc1c([N+](=O)[O-])cc(C)cc1[N+](=O)[O-] | 15.8µM* | 39.8µM* | -1.2% | 17.8µM* | 31.6µM*
Cc1ccc(C(=O)N2c3ccccc3Sc3ccccc32)cc1 | · | · | -19.1% | · | ·
O=C1CC(c2ccc3c(c2)OCO3)c2cc(O)ccc2O1 (stereo unspecified) | · | 10µM* | · | · | ·
COc1cc2c(cc1OC)CN(CC(=O)NC(=O)NCc1ccccc1)CC2 | 33.8% | 56.2µM* | -13.2% | -17.1% | -14.7%
CCC(C)(C(=O)NC1CCCCC1)N(C(=O)c1ccccn1)c1ccc(C)cc1 (stereo unspecified) | 9.7% | -7.2%[12.7 µM] | -11.6% | -24.2% | -1.3%
O=C1CN(C(=O)N[C@@H](Cc2ccccc2)C(=O)N[C@@H](C(=O)O)c2ccccc2)c2ccccc2N1 | 18.3% | -8.5%[59 µM] | 6.4% | 31.6µM* | -4.6%
NC(=O)C1CCN(c2nc(-c3ccccc3N)cs2)CC1 | 49.2% | ? | 2.1% | -14.3% | ?
